# About 83,000 compounds went through this panel and 20% of them were active in at least one assay; those are over-represented in the sample as a whole.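 In brief: 96-well plates, 48 h treatment, single concentration, percent growth endpoint.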 Values without a mark were called inactive. Calls of active or inactive are those of the source. Rule for the calls: active = growth percent below 10; inactive = the rest.
# Experiments:
# Experiment in all cases: NCI-60 one-dose screen, 48 h (100 = growth as untreated, 0 = no growth, -100 = all killed)
# Details in all cases: 10 µM unless noted
# HCT-15 colon = tested on: HCT-15 colon
# HT29 colon = tested on: HT29 colon
# SNB-19 CNS = tested on: SNB-19 CNS
# U251 CNS = tested on: U251 CNS
# PC-3 prostate = tested on: PC-3 prostate
# SK-MEL-5 melanoma = tested on: SK-MEL-5 melanoma
# UACC-62 melanoma = tested on: UACC-62 melanoma
# LOX IMVI melanoma = tested on: LOX IMVI melanoma
# SK-MEL-28 melanoma = tested on: SK-MEL-28 melanoma
# SNB-75 CNS = tested on: SNB-75 CNS
SMILES,growth (HCT-15 colon),growth (HT29 colon),growth (SNB-19 CNS),growth (U251 CNS),growth (PC-3 prostate),growth (SK-MEL-5 melanoma),growth (UACC-62 melanoma),growth (LOX IMVI melanoma),growth (SK-MEL-28 melanoma),growth (SNB-75 CNS)
Clc1cccc(N2COOC3(OOC2)C2CC4CC(C2)CC3C4)c1,94.6%,85.2%,101%,35.8%,74.8%,86.5%,93.3%,-63.4% (active),114%,–
O=[N+]([O-])c1ccc(OP(=O)(CCl)N(CCCl)CCCl)cc1 (stereo not drawn),90.3%,86.8%,111%,–,–,107%,104%,98.4%,106%,77.7%
COc1cc2c(cc1OCCCCCn1c(-c3ccco3)nc3ccccc31)N=C[C@@H]1CCCN1C2=O,7.84% (active),1.38% (active),23.3%,8.03% (active),17.5%,-17% (active),-86.9% (active),-31.6% (active),-58.6% (active),–
COc1cc(NC(C)CCCNC2CN3CCC2CC3)c2ncccc2c1 (stereo not drawn),65.8%,27%,86.5%,77.7%,55.6%,70%,38%,76.1%,95.3%,–
CCOC(=O)CCC(NC(=O)C(Cc1ccc(N(CCCl)CCCl)cc1)NC=O)C(=O)OCC (stereo not drawn),36.3%,62.3%,–,48.4%,71.7%,-70.1% (active),-37.7% (active),-78.3% (active),–,30.3%
O=C1C(N2CC2)=C(N2CC2)C(=O)C(N2CC2)=C1N1CC1,2.19% (active),2.38% (active),–,-63.6% (active),7.53% (active),-76.7% (active),-84.6% (active),–,-51.8% (active),-52.6% (active)
COc1ccc(/C=C/c2cc(OC)c(OC)c(OC)c2)cc1NC(=O)/C=C/c1ccc(F)cc1,25.2%,9.9% (active),33.5%,36.8%,28.7%,7.06% (active),35.5%,39%,–,–
COc1ccc(C2=N[C@@H](Cc3ccccc3)C(=O)Nc3ccsc32)cc1,34.7%,17.9%,69.8%,42.7%,59.1%,34.9%,16.9%,47.6%,54.5%,–
C=CC[n+]1ccc(-c2cc[n+](CC=C)cc2)cc1,96.4%,29.1%,111%,89.4%,90.9%,71.4%,110%,101%,102%,–
O=C1C=C2C(=CCOC2O)O1 (stereo not drawn),-8.81% (active),-24.3% (active),84.1%,74.8%,33.9%,78.7%,-14.2% (active),1.42% (active),37.7%,–
COC(=O)CCC1=C(C)c2cc3[n-]c(cc4nc(cc5[n-]c(cc1n2)c(CCC(=O)OC)c5C)C=C4C)cc3C.[Cd+2],35.5%,28.8%,73.9%,61%,33.9%,-7.46% (active),24.1%,44.3%,68.8%,–
COC(=O)N[C@H]1CCc2c(Br)c(OC)c(OC)c(OC)c2-c2ccc(SC)c(=O)cc21,7.69% (active),12%,28.2%,21.4%,21.7%,-44.6% (active),38.6%,12.1%,–,–
O=C1CN=C(c2ccc(Cl)cc2)c2sccc2N1,98.6%,100%,96.6%,101%,98.6%,99.5%,91.6%,95.3%,–,–
CC12CCC3C(CCC4=CC(=O)CCC43CF)C1CCC2=O (stereo not drawn),106%,116%,109%,111%,97.4%,109%,115%,96.6%,117%,–
COc1cc2c(cc1OCCCCn1c(-c3cccs3)nc3ccccc31)N=C[C@@H]1CCCN1C2=O,-11.9% (active),2.34% (active),10.5%,-2.52% (active),-4.05% (active),-80% (active),-91.1% (active),-48.9% (active),-37.4% (active),–
O=[N+]([O-])CC(c1ccccc1Cl)c1c(-c2ccccc2)[nH]c2ccccc12 (stereo not drawn),22.8%,8.38% (active),45.4%,34.8%,31.6%,28.4%,30.7%,33.4%,61.4%,–
CCCCC1(CCC)C(=O)NC(=S)NC1=O,93.7%,105%,–,95.9%,80.4%,104%,104%,103%,108%,77.5%
COc1cc([C@@H]2c3cc4c(cc3[C@H](OC(C)=O)[C@H]3COC(=O)[C@@H]23)OCO4)cc(OC)c1OC,11.8%,1.62% (active),–,8.16% (active),15%,-20.9% (active),18.5%,27.3%,48.6%,4.62% (active)
Fc1ccc(N2COOC3(OOC2)C2CC4CC(C2)CC3C4)cc1,88.6%,102%,95.5%,97.1%,90.4%,101%,76.5%,-82.2% (active),100%,–
C/C1=C/C(=O)O[C@@H]2C[C@@H](CC[C@H](C)/C=C\C=C\CC1)O[C@@](O)([C@@H]1CSC(=O)N1CO)C2,46.6%,8.8% (active),–,5.44% (active),–,29.5%,29.2%,7.38% (active),-31.7% (active),-41.5% (active)
Cn1cccc1C1CC(=O)N(CCC[Se]C#N)C1=O (stereo not drawn),-56.5% (active),7.03% (active),-65.2% (active),-85.5% (active),6.15% (active),-51.9% (active),27%,-66.8% (active),-6.1% (active),–
Clc1cccc(NCOOC2(OOCNc3cccc(Cl)c3)CCCCCC2)c1,93.2%,102%,93.2%,101%,91.2%,93.7%,102%,-85.2% (active),107%,–
COc1cccc(/C=C/[N+](=O)[O-])c1,-9.58% (active),-48.6% (active),71.8%,54.4%,63.6%,80.6%,92.6%,-80.6% (active),50.2%,–
ClCCN(CCCl)c1nc(Cl)c(C2CC(c3ccccc3)=NN2c2cc(Cl)cc(Cl)c2)s1 (stereo not drawn),104%,101%,98.7%,99.4%,93.7%,102%,92.9%,99.2%,106%,–
CC(=O)[C@H]1CC[C@H]2[C@@H]3CC[C@H]4C[C@H](N)CC[C@]4(C)[C@H]3CC[C@]12C,64.5%,13.7%,–,69.2%,62.1%,62.8%,80.9%,69.4%,86.2%,49.5%
C1CCC2(CC1)OOCNCOO2,99.3%,97.7%,113%,105%,98%,93.5%,113%,-76.6% (active),110%,–
C=C1[C@@H](C)[C@H]2[C@H](Cc3ccccc3)NC(=O)[C@]23[C@@H](O)/C=C/[C@@](C)(O)C(=O)[C@@H](C)C/C=C/[C@H]3[C@@H]1O,66.1%,25.3%,40.7%,21.9%,45.2%,77.6%,65.6%,27.1%,–,–
COc1ccc(/C=C\c2cc(OC)c(OC)c(OC)c2)cc1NS(=O)(=O)c1ccc(Cl)cc1,54.2%,75.7%,87.2%,77.8%,42.7%,51.6%,45.1%,71.3%,53%,–
CCCCN1CCCC[C@@H]1C(=O)N[C@H](C(=O)N(C)[C@H](C[C@@H](OC(C)=O)c1nc(C(=O)NC2CCC(C(=O)OC)CC2)cs1)C(C)C)C(C)C (stereo partly drawn),30.9%,14.8%,24%,15.5%,29.1%,38.4%,33.3%,35.6%,72.1%,–

# — PubChem BioAssay (NCI)
